Assay results from PubChem BioAssay.
Activity calls are given as the source filed them.

Assay: splicing luciferase reporter signal modulators, primary screen, spliceosome inhibition project, cell-based, HEK293, splice +/- reporter (AID 1101);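 note: HEK293 cells carrying a splicing-competent luciferase reporter gene; test concentration not given here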
Settings: luminescence, 24 h, higher = more signal, called active from +8 up or from −8 down

z-score, inactive:
NC(=O)NCC#Cc1ccc2c(c1)[C@]1(C(=O)N2)[C@H](C(=O)O)[C@H]2C(=O)O[C@H](c3ccccc3)[C@H](c3ccccc3)N2[C@@H]1c1ccc(OCCO)cc1 -0.253
[N-]=[N+]=Nc1ccccc1C[C@]1(C(=O)N2CCOCC2)N=C(c2ccc(OCCCO)cc2)O[C@H]1c1ccccc1 -0.963
COc1ccc(C#Cc2ccc3c(c2)[C@]2(C(=O)N3)[C@H](c3ccc(O)cc3)N3[C@H](c4ccccc4)[C@H](c4ccccc4)OC(=O)[C@H]3[C@@H]2C(=O)O)cc1 -0.518
O=C1O[C@@H](c2ccccc2)[C@@H](c2ccccc2)N2[C@@H](c3ccc(OCCO)cc3)[C@]3(C(=O)Nc4ccccc43)[C@@H](C(=O)O)[C@H]12 -0.715
C=C(/C(=C/C[C@H](OC(C)=O)c1cccc(OCCO)c1)c1cnc2ccccc2c1)C(C)C -0.236
COc1ccc([Si](C)(C)[C@H]2[C@H](CCn3cc([C@H](O)c4ccccc4)nn3)O[C@@]3(C(=O)N(Cc4ccc(N5C(=O)c6cccc7cccc5c67)cc4)c4ccccc43)[C@@H]2C)cc1 -0.64
CCC(CC)C(O)C1C=CC2C(=O)N(c3ccccc3)C(=O)C2N1Nc1ccc(C(C)C)cc1 (stereo unspecified) -0.0169
COC1OC[C@]2(C)[C@H]3C4=C(CN2C(=O)OC(C)(C)C)[C@H](C)C(CO)C(CO)C4CC[C@@H]13 (stereo partly specified) 2.09
COC(=O)[C@@]1(Cc2ccccc2N=[N+]=[N-])N=C(c2ccc(OCCCO)cc2)O[C@H]1c1ccccc1N=[N+]=[N-] 7.07
CC1CC/C=C\[C@H]2OC34C=CCN(C(C)C)C(=O)[C@H]3N(CCCCCCO)C(=O)[C@@H]4C2C(=O)O1 (stereo partly specified) -0.935
COC(=O)[C@@]1(Cc2ccc(OC)cc2)[C@H]2c3cc(C(=O)N4CCCC4)n(Cc4cccc5ccccc45)c3C[C@H]2CN1C(=O)c1ccccc1 -0.261
COc1ccc([Si](C)(C)[C@H]2[C@H](CC(=O)N(CCO)Cc3ccccc3)O[C@@]3(C(=O)N(Cc4cccc(N5CCOC5=O)c4)c4ccccc43)[C@@H]2C)cc1 -2.44
Cc1cc(C)c(C(O)C2C=CC3C(=O)N(c4ccccc4)C(=O)C3N2Nc2ccc(C(C)C)cc2)c(C)c1 (stereo unspecified) -0.00156
C=C(/C(=C/C[C@@H](OC(C)=O)c1cccc(OCCO)c1)c1cc(C(=O)OC)ccc1OC)C(C)C -0.0584
O=C1O[C@H](c2ccccc2)[C@H](c2ccccc2)N2[C@H]1[C@@H](C(=O)Nc1nc3ccccc3s1)[C@]1(C(=O)Nc3ccc(C#CC4(O)CCCCCC4)cc31)[C@H]2c1ccccc1OCCO -0.215
CN1C(=O)C2C=CC(C(O)C#Cc3ccccc3)N(Nc3ccccc3)C2C1=O (stereo unspecified) 1.24
C=CC[C@@]1(C(=O)N2CCOCC2)N=C(c2ccc(OCCCO)cc2)O[C@@H]1c1ccccc1CN=[N+]=[N-] 1.02
COc1cc(OC)c(C(O)C2C=CC3C(=O)N(C)C(=O)C3N2NC(=O)OC(C)(C)C)cc1Br (stereo unspecified) 1.51
CC(C)(C)OC(=O)CC[C@]1(C(=O)NCc2ccccc2)N=C(c2ccc(OCCCO)cc2)O[C@H]1c1ccccc1CN=[N+]=[N-] 0.22
CCCCCCc1nc(C2CC2)cc2c1[Si](C(C)C)(C(C)C)O[C@H]2c1ccccc1 0.214
COc1ccc(NC(=O)O[C@H]2[C@H](OC(=O)Nc3ccccc3)[C@H](OC(=O)Nc3ccccc3)[C@@H](OC)O[C@@H]2CO)cc1 -0.0162
COc1ccc([Si](C)(C)[C@@H]2[C@@H](CCO)O[C@]3(C(=O)N(Cc4ccc(N5CCCCC5=O)cc4)c4ccccc43)[C@H]2C)cc1 -1.73
COC(=O)c1cn(C[C@@H](Cc2ccccc2)NC(=O)N[C@H](CO)CCc2oc(C(C)=O)c(C(=O)OC)c2C(=O)OC)nn1 0.138
C=C(CCCC)/C(=C/C[C@@H](OC(=O)c1ccncc1)c1ccccc1OCCO)c1cnc2ccccc2c1 1.03
O=C1NC(=O)C2C1C=CC(C(O)c1ccco1)N2Nc1ccccn1 (stereo unspecified) 1.69
C=CCC(OC(C)=O)[C@@H]1[C@@H](N(Cc2cc3ccccc3o2)C(=O)c2ccc(C)cc2)c2cc(OCCCO)ccc2N1C(=O)Cc1ccc(OC)cc1 (stereo partly specified) -0.669
C=CCC(OC(C)=O)[C@@H]1[C@@H](N(Cc2ccc(-c3cccc(C(F)(F)F)c3)o2)C(=O)c2ccc(-c3ccccc3)cc2)c2cc(OCCCO)ccc2N1C(=O)c1ccc2ccccc2n1 (stereo partly specified) 0.39
CN1C(=O)C2C=CC(C(O)c3cccc(O)c3)N(Nc3ccccc3)C2C1=O (stereo unspecified) 1.27
CN1C(=O)C2C=CC(C(O)COCc3ccccc3)N(N(c3ccccc3)c3ccccc3)C2C1=O (stereo unspecified) 0.915
COCCCNC(=O)[C@]1(CCS(=O)(=O)c2ccccc2)N=C(c2ccc(OCCCO)cc2)O[C@@H]1c1ccccc1N=[N+]=[N-] 0.409
O=C1C2C=CC(C(O)c3ccccc3)N(Nc3ccccc3F)C2C(=O)N1c1ccccc1 (stereo unspecified) -0.245
CCOC(=O)c1ccc(NC(=O)O[C@H]2[C@H](OC(=O)Nc3ccc4c(c3)OCO4)[C@@H](OC(=O)Nc3ccc4c(c3)OCO4)[C@@H](OC)O[C@@H]2CO)cc1 -0.616
COc1ccc([Si](C)(C)[C@@H]2[C@@H](CC(=O)N3Cc4ccccc4C[C@H]3CO)O[C@]3(C(=O)N(C)c4ccccc43)[C@H]2C)cc1 -1.42
O=C(NCC(F)(F)F)[C@@H]1c2ccccc2C(=O)N(Cc2ccccc2C(F)(F)F)[C@H]1c1ccc(CO)cc1 -0.335
OCC1CC(c2ccccc2)=NO1 (stereo unspecified) -0.0813
C=CCNC(=O)[C@@H]1[C@H]2C(=O)O[C@H](c3ccccc3)[C@H](c3ccccc3)N2[C@H](c2ccc(O)cc2)[C@@]12C(=O)N(C(=O)OCCOC)c1ccc(C#CC3(O)CCCCCC3)cc12 -0.565
